From PubChem BioAssay
This is a sample that favours compounds with a hit; in the whole collection about 2% have one here.
ABCB6 inh 2 – blocks the human ABCB6 transporter; K562-ABCB6 porphyrin accumulation, flow cytometry, 1 h; hits give low values; fluorescence ratio to DMSO, % at 10 µM; 360,000 compounds, 0.19% hits;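 active = fluorescence ratio to DMSO below 75%, the collection mean minus 3 SD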;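 note: signal is porphyrin accumulated inside mitochondria; 100% equals median channel fluorescence of DMSO control wells; lower ratio means ABCB6 inhibition with less porphyrin fluorescence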
VLA-4 inh – inhibition in a human VLA-4 binding assay; P13612; VLA-4 expressing cells, ligand binding flow cytometry; inhibition, % (about 7 µM as worked out from the volumes in the protocol); 330,000 compounds, 0.2% hits; AID 2557; in the data active = inhibition above about 50%
Rev-erbA mod – modulates human Rev-erb alpha binding to DNA | P20393 | Rev-erbα–FITC-DNA binding, fluorescence polarization, 90 min | activity, % at 10 µM | 370,000 compounds, 0.79% hits;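 active = activity above about 14%, limit read from the data; passing the limit was not always enough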;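 note: 0% = DMSO wells with 35 nM protein and 100% = DMSO wells with 750 nM protein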
Exocytosis inh – blocks lytic granule exocytosis | TALL-104 LAMP-1 surface exposure, flow cytometry; cells stimulated with thapsigargin and PMA | inhibition, % at 10 µM | 360,000 compounds, 0.66% hits | AID 651702;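 active = inhibition above about 55%, limit read from the data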
PG9 binder – binds the HIV-1 gp120 antibody PG9; TR-FRET gp120-PG9 antibody binding; inhibition, % at 6.7 µM; 360,000 compounds, 0.43% hits; in the data active = inhibition above about 8.5%
VLA-4 mod pick – human VLA-4 allosteric modulation in cherry picked compounds | shares compounds with VLA-4 inh | U937 cells, HUTS-21 LIBS mAb binding, flow cytometry; LDV ligand present at threefold Kd | inhibition, % at 6.7 µM | 1,300 compounds, 2% hits | AID 2813; in the data active = inhibition above about 40%;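 note: 0% = ligand without compound and 100% = no ligand background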
An asterisk follows results filed as active; / = no result given.

SMILES	ABCB6 inh 2	VLA-4 inh	Rev-erbA mod	Exocytosis inh	PG9 binder	VLA-4 mod pick
CC1(C(=O)NS(=O)(=O)c2cccc(C#N)c2)CCN1C(=O)Cc1ccc(Cl)cc1Cl (stereo not drawn)	85.0	/	0.8	4.8	1.7	/
CC1Cc2ccccc2N1C(=O)CSc1ncccn1 (stereo not drawn)	92.0	-12.9	-2.7	-13.3	0.6	/
Cc1cccc(C)c1NC(=O)Cn1cc(C=O)c2ccccc21	100.0	4.8	4.1	-5.2	1.1	8.1
O=C(N[C@@H]1CCCc2c1cnn2-c1ccc(F)cc1F)c1ccccn1	/	/	-1.3	/	/	/
Cc1cccc(-n2c(Cc3cc(=O)[nH]c(=O)[nH]3)nnc2SCC(=O)N2CCCCC2)c1	99.0	53.5*	2.7	2.5	0.3	9.7
CCC(C(=O)Nc1ccccc1N1CCCC1)c1cccc(C)c1 (stereo not drawn)	/	/	0.0	/	/	/
COc1ccc2cc1Oc1ccc(cc1)CC1c3c(cc(OC)c4c3Oc3cc5c(cc3O4)CCNC5C2)CCN1C (stereo not drawn)	102.0	52.4*	/	17.6	/	14.3
O=C(Cn1cnc2c(oc3nc4c(cc32)CCCC4)c1=O)Nc1ccccc1	93.0	21.1	10.1	0.1	1.9	/
C=CCN1C(=O)[C@H](CC(=O)NCCC(C)C)[C@@]2(C(=O)OCC)CCCC=C12	/	/	7.0	/	/	/
Cc1cc(C=O)c(C)n1-c1sc2c(c1C(=O)O)CCCC2	107.0	52.0*	2.8	-0.8	-0.2	2.9
COc1ccc(C2CC(=O)C(c3ccc(C#N)cc3)=CN2Cc2ccccc2)cc1 (stereo not drawn)	/	/	-6.3	/	-2.5	/
CC(C)(C)C1CCc2c(sc(NC(=O)c3cccs3)c2C(N)=O)C1 (stereo not drawn)	98.0	0.6	6.2	0.4	-1.2	/
CCOC(=O)[C@]12CCCC3=C1N(CCC3)C(=O)[C@@H](CC(=O)NCc1cccc(C(F)(F)F)c1)C2	/	/	4.7	/	/	/
COc1cc(CC(=O)OCC(=O)c2ccc3c(c2)OCCO3)cc(OC)c1OC	106.0	91.0*	2.1	2.7	1.9	-5.8
N#Cc1c(Cl)cccc1N1CCSCC1	97.0	/	-3.0	-2.4	-2.2	/
O=c1c2[nH]c3ccc(F)cc3c2ncn1Cc1ccncc1	98.0	3.0	8.3	-4.8	0.5	-2.3
Cc1cccc(NC(=O)C2CCN(C(=O)c3ccc(F)cc3)CC2)n1	97.0	1.5	2.1	3.7	1.3	0.7
CS(=O)c1nc(-c2ccc(Br)cc2)cc(-c2ccccc2)c1C#N (stereo not drawn)	96.0	58.6*	-0.5	52.6	0.5	40.8*
O=C(N[C@@H](Cc1cccnc1)C(=O)N1CCC[C@H]1C(=O)NC1CCCC1)c1ccc(Cl)c(Cl)c1	/	/	3.5	/	-0.5	/
O=C(N1CCCC1)n1ncc(-c2ccc(-c3ccccc3)cc2)n1	/	/	-10.4	/	/	/
COc1ccc(-c2nnc(SCc3ccccc3F)o2)cc1OC	119.0	94.7*	6.0	-6.0	0.8	5.4
Cc1ccccc1C(=O)Nc1ccc(C(=O)NNC(=O)CCCOc2ccc(Cl)cc2Cl)cc1	91.0	2.4	0.0	0.8	-0.3	/
NC(=O)OCC(O)COc1ccc(Cl)cc1 (stereo not drawn)	101.0	56.8*	4.6	-1.1	-0.8	-5.8
Cc1cccc(C(=O)OCC(=O)N(C)c2ccccc2)c1C	95.0	3.4	-0.4	-11.6	-1.2	0.0
CC(C)NC(=O)CS(=O)(=O)c1ccccc1	99.0	50.1*	3.3	0.8	3.7	5.7
SMILES	ABCB6 inh 2	VLA-4 inh	Rev-erbA mod	Exocytosis inh	PG9 binder	VLA-4 mod pick
O=C(Nc1ccccc1F)c1cc(S(=O)(=O)N2CCOCC2)ccc1N1CCOCC1	101.0	/	-7.9	-5.0	-0.1	-2.1
COC(=O)COc1ccc(NC(=O)Cn2nc(-c3ccccc3)c3ccccc3c2=O)cc1	96.0	11.1	2.0	6.5	0.7	/
Cc1cc(C)nc(NC(=O)c2cccc(Cl)c2)n1	102.0	52.6*	3.9	-2.5	1.4	-2.1
COC(=O)c1cccnc1-n1c(=O)c2cccnc2n(Cc2cccc([N+](=O)[O-])c2)c1=O	95.0	67.0*	-5.1	-1.0	0.5	-2.2
C[C@H]1[C@@H](OC(=O)NC2CCCCC2)CC[C@@]23CCCN2C(=O)CCC[C@@H]13	/	/	3.0	/	/	/
CC(C)(N[C@@H](Cc1ccccc1)C(=O)NCCCc1ccccc1)C(=O)NCc1ccccc1	/	/	-0.3	/	/	/
CCCCNC(=O)C[C@H]1C[C@@]2(C(=O)OC)C(=C[C@H](C(C)C)O[C@@H]2C2CC2)N(Cc2ccc3c(c2)OCO3)C1=O	/	/	5.4	/	/	/
COc1ccc(NC(=O)Cn2cc(C(C)=O)c3ccccc32)cc1	99.0	6.7	7.9	-8.5	-1.4	3.5
CC(C)[C@H](NC(=O)OCc1ccccc1)C(=O)NCc1ccccc1	94.0	42.5	-0.1	-0.4	0.4	-16.7
O=C(CCc1ccccc1)N[C@H]1[C@H](OC(=O)c2ccco2)CCC[C@@]12C(=O)N(Cc1ccccc1)c1ccccc12	/	/	4.0	/	/	/
COc1ccc2c(c1)C[C@@H](CON1C(C)(C)CCCC1(C)C)N2S(=O)(=O)c1ccc(C)cc1	/	/	9.0	/	/	/
CC1CCCC(NC(=O)CCNS(=O)(=O)c2ccc(Br)cc2)C1C (stereo not drawn)	94.0	52.5*	-0.5	0.9	0.4	-2.1
COc1cc(CCCN2C(=O)C(=O)NC[C@@H]2CCCCN)cc(OC)c1OC	103.0	3.0	0.1	-19.1	0.6	15.7
CCC(=O)N(Cc1ccc(S(N)(=O)=O)cc1)C1CC(=O)N(c2ccc(OC)cc2)C1=O (stereo not drawn)	100.0	-0.5	2.4	0.1	0.4	3.7
COc1cc(NC(=O)c2cc(S(=O)(=O)N3CCCCC3)ccc2N2CCOCC2)cc(OC)c1OC	97.0	/	-5.1	1.2	-0.4	0.0
O=C(Nc1ccccc1Cl)c1cc(S(=O)(=O)N2CCCCC2)ccc1N1CCOCC1	94.0	-9.5	2.4	5.4	-0.6	5.4
COc1ccc(-c2cc(-c3ccc(O)cc3)nc(N)c2C#N)cc1	102.0	-11.7	1.5	25.3	2.9	/
COCCCn1[nH]c2c3c(ccc2c1=O)C(=O)c1ccccc1C3=O	105.0	91.6*	3.4	5.2	-32.7	-1.4
CCCCn1c(=O)[nH]c2c(oc3ccccc32)c1=O	106.0	-5.8	7.8	-6.7	0.5	/
COc1ccccc1CC(=O)N1CCN(S(=O)(=O)c2ccccc2F)CC1	99.0	51.8*	-5.1	3.9	-0.9	-6.7
O=C(Nc1ccc(F)cc1F)N1CCN(C/C=C/c2ccccc2)CC1	99.0	55.0*	1.0	9.2	0.1	5.1
O=c1c2[nH]c3ccc(F)cc3c2ncn1C1CCCCC1	83.0	96.0*	10.1	-1.6	-0.5	6.1
O=C(O)c1cc(O)ccc1NC(=O)C(c1ccccc1)c1ccccc1	104.0	21.7	-2.1	1.2	-2.8	0.0
Cc1nn(C)c(C)c1S(=O)(=O)N(CC(=O)Nc1ccc2c(c1)OCO2)c1ccc(C(C)C)cc1	102.0	-12.0	-4.8	1.1	14.1*	-1.6
Cc1ccc(Oc2cnc3ccccc3n2)cc1	91.0	52.6*	7.0	2.2	0.6	-5.0
